This note sets out measurements from PubChem BioAssay.

Where “and” joins values, the source holds several entries; their conditions need not be identical. Equal entries are not always repeated. Calls of active or inactive are those of the source.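 How the source made its calls, unless noted: active means inhibition at or above 50% relative to wild type and mutant plate controls; inactive means inhibition below 50%.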

As a reminder, the inhibition is the relative decrease from the control value, in per cent.

Experiment [1] can be described thus: inhibitors of TNFa-induced NFkB p65 translocation, primary screen, imaging, HUVEC, MLSMR starter and 10KST1 sets (AID 438;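 active means inhibition above 20% together with a positive visual image hit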;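 further: compound added about 3h40 before a 20 min TNFalpha stimulation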;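 on inhibition: signal is the nuclear over cytoplasmic p65 intensity ratio per well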). Particulars: HUVEC TNFa-induced p65 nuclear translocation; cell count: measured here: nuclei count (cytotoxicity indicator), at 2.08 µM; inhibition: at 2 µM, stronger effect = higher value, 0% TNFa-plus-vehicle, 100% no-TNFa wells.
A short description of experiment [2]: reduction of polyQ htt aggregates in cells – imaging, exon1htt(103Q)mCFP cells, high-content imaging, primary screen (AID 483;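 active means visual image review flags a hit and inhibition of aggregation exceeds 20%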;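 further: compound exposure lasted 3 days before fixation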;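 on nuclei count: percent of the per-plate median nuclei count of sample wells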). Conditions: exon1htt(103Q)mCFP cell line, aggregate imaging, at 2 µM; inhibition of aggregation: stronger effect = higher value; nuclei count: measured here: cell count, toxicity.
Experiment [3] in a line: endothelial E-selectin expression blockers – imaging, HUVEC, immunofluorescence, MLSMR starter and 10KST1 sets, primary screen (AID 487;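 active means visually confirmed hit in the image check and inhibition above 20%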;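 on inhibition: signal is fraction of cell area covered by stained E-selectin grains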;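 on nuclei count: 100% = median nuclei count of all wells on the same plate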). Conditions: HUVEC TNFalpha-induced E-selectin immunofluorescence imaging, at 2 µM; inhibition: stronger effect = higher value; nuclei count: measured here: cell number, toxicity.
The nature of experiment [4]: Primary imaging screen for DUSP6 inhibitors that restore phospho-Erk in transfected HeLa cells, chemical complementation (AID 609;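 active means compounds giving at least 50% inhibition in the cell-based MKP-3 phosphatase rescue imaging test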;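 on inhibition: phospho-Erk level distribution per well compared with pooled transfected vehicle control wells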). Conditions: HeLa MKP-3 transfected, phospho-Erk imaging KS statistic, at 10 µM, cells stimulated with TPA for 15 min.
For experiment [5], the target named is Dual specificity protein phosphatase 6 (Homo sapiens) (UniProt Q16828). Described as above. Particulars: HeLa MKP-3 transfected, phospho-Erk imaging KS statistic; at 10 µM; stronger effect = higher value; cells stimulated with TPA for 15 min.
Sequence of Dual specificity protein phosphatase 6 (Homo sapiens) (Q16828 whole entry, looked up): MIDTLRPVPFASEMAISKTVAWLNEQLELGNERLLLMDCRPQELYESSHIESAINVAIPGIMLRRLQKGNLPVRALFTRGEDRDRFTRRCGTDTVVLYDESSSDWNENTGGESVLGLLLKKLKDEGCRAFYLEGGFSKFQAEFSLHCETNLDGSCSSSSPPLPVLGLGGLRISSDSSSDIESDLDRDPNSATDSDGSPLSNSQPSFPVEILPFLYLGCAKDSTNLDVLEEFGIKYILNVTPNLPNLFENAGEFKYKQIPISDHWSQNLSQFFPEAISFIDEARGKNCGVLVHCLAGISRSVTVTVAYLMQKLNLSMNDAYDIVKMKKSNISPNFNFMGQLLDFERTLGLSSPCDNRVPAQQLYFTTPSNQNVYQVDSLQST
Experiment [6] concerns the target Voltage-gated potassium channel subunit beta-2 (Rattus norvegicus) (UniProt P62483). Nature of the experiment: inhibitors of rat Kvbeta2 reductase activity – biochemical, NADPH fluorescence, primary screen (AID 622;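 active means fluorescence slope higher than the sample average by over 3 SD, cut at about -0.22 in these data, passing the limit was not always enough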;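 further: slope of raw intensity against log time taken from 70 to 1610 s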). Particulars: recombinant KvBeta, 4-cyanobenzaldehyde reduction, at 10 µM, stronger effect = higher value.
Experiment [7] shares this target. In words: enhancers of rat Kvbeta2 NADPH turnover – biochemical, NADPH fluorescence, primary screen (AID 623;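 active means NADPH fluorescence slope more negative than the mean of all samples by about 3 SD, 99.7% confidence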;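 further: fluorescence intensity change per second fitted from 20 to 320 s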). Particulars: Recombinant KvBeta, NADPH fluorescence decrease slope, 10 min; at 10 µM; stronger effect = lower value.
The target in experiment [8] is Alpha-2C adrenergic receptor (Homo sapiens) (UniProt P18825). In words: compounds altering alpha2C-coupled GIRK flux – cell-based, HEK293 alpha2C/GIRK1/2, thallium flux, primary screen (AID 624;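 active means fluorescence slope after compound addition differing from the mean of all screened samples at 99.7% confidence, in either direction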;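 further: slope of fluorescence ratio to pre-addition baseline per second over 15 to 24 s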). Particulars: thallium flux BTC fluorescence, at 10 µM, actives lie on both sides.
Sequence of Alpha-2C adrenergic receptor (Homo sapiens) (P18825 whole entry, looked up): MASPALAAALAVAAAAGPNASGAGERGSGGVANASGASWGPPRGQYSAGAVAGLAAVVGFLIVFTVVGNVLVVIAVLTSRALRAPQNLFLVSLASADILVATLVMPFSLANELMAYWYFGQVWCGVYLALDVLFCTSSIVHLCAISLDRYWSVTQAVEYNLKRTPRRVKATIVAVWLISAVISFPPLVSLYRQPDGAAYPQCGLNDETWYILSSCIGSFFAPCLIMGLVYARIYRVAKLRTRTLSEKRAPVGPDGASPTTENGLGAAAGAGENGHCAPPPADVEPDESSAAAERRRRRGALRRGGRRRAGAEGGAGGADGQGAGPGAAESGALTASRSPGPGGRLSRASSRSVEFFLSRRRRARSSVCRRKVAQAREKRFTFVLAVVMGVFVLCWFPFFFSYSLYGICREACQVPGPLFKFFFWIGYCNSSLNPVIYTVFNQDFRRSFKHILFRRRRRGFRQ
Experiment [9] in a line: inhibitors of larval lipid processing in zebrafish, primary screen, whole organism, PED6 fluorescence, gall bladder and intestine (AID 686;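 active means a full or partial loss of lipid-probe fluorescence in the fish gall bladder, intestine or both, judged by eye; inactive means no fluorescence loss, or compound toxic to the fish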;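 further: larvae 5 to 7 days old with five fish per well; signal comes from phospholipase A2 cleavage of quenched PED6 carried via bile; overnight exposure to compound and PED6 before scoring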). Particulars: Zebrafish larvae PED6 lipid processing, fluorescence scoring; screened at 20 µM (by protocol).
A short description of experiment [10]: loss of swimming-algae plug formation – whole organism, Chlamydomonas reinhardtii, WT vs cilia-less mutant, absorbance, 96-well, primary screen (AID 463189).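 Further: 0% = wild type cc124 cells in DMSO and 100% = ciliumless bld1 mutant cells.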 Conditions: Chlamydomonas reinhardtii gravitaxis, OD600 absorbance, 2 days; at 10 µM; stronger effect = higher value.
Experiment [11] can be described thus: blockers of RIG-like receptor reporter activation – cell-based, Sendai virus stimulus, luciferase, 10K MLSCN set, TLR/RLR signaling modifier project, primary screen (AID 602276;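 active means inhibition at or above 50% at 10 µM; inactive means inhibition below 50%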;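 further: firefly luciferase from ISG56 promoter only with Renilla not read in this screen; 0% = Sendai virus plus DMSO and 100% = medium plus DMSO without virus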). Conditions: HEK293 RL24 IRF3 luciferase reporter, at 10 µM, stronger effect = higher value. (In a reporter assay the amount or activity of a reporter protein is the signal.)
Experiment [12] in a line: TLR3 IRF3 reporter activation blockers – cell-based, poly I:C stimulus, luciferase, 10K MLSCN set, primary screen (AID 602277;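 active means inhibition of the reporter signal at or above 50%; inactive means inhibition below 50%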). Particulars: HEK293-TLR3 RL24 IRF3 luciferase reporter, at 10 µM, stronger effect = higher value.
[13] abbreviates: measured here: cell density z-score.
Where [14] appears, read: measured here: nuclear c-Myc green intensity z-score.
Where [15] appears, read: measured here: nuclear pErk red intensity z-score, stronger effect = higher value.

Sequence of Voltage-gated potassium channel subunit beta-2 (Rattus norvegicus) (P62483 whole entry, looked up): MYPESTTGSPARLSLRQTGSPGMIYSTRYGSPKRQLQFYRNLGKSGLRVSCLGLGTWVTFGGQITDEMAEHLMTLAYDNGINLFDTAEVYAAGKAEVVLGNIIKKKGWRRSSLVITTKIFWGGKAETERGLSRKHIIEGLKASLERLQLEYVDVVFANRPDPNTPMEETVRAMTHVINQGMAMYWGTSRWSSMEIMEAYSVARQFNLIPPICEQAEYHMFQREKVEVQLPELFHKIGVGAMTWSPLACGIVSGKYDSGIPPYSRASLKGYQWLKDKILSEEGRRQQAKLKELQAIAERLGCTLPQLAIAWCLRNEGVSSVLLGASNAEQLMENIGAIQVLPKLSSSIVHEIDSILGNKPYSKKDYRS

As for `COc1cc(/C=N/n2c(C)nnc2C)cc(OC)c1OC`, the cell count in [1] was 454. For the same compound, the inhibition is -5.9% (inactive) in experiment [1]; -27.1% (inactive) in [3]; -1.75% (inactive) in experiment [5]; 23.6% (inactive) in experiment [10]; 14% (inactive) in experiment [11]; 13.7% (inactive) in [12]. Also, the inhibition of aggregation in experiment [2] is 3.2% (inactive). For the same compound, the results for the nuclei count in [2] and in experiment [3] were 109% and 92.1%, respectively. For the same compound, the z-score in experiment [4] (setting [13]) is 0.126; in experiment [4] (setting [14]), -0.553; in experiment [4] (setting [15]) it was -1.17. Moreover, in experiment [6], the fluorescence slope is -0.395 (inactive). The NADPH fluorescence slope in experiment [7] is -3.1e-06 (inactive). Besides, in [8], the slope was 0.00638 (inactive). For the same compound, in experiment [9], the outcome was inactive.
Turning to `CCNC(=O)N(C)c1nncnc1C(=O)NC`, the cell count in experiment [1] was 435. For the same compound, the inhibition in experiment [1] is -12.6% (inactive); in [3], -11.1% (inactive); in experiment [5] it was 2.92% (inactive); in experiment [10], 35.2% (inactive); in [11], 18.1% (inactive); in experiment [12], 22.2% (inactive). In addition, the inhibition of aggregation in experiment [2] is 6.9% (inactive). Besides, the nuclei count in experiment [2] and in [3] was 105% each time. For the same compound, the z-score in experiment [4] (setting [13]) stood at 0.426; in experiment [4] (setting [14]) it was 0.386; in experiment [4] (setting [15]), 0.174. For the same compound, the fluorescence slope in experiment [6] was -0.505 (inactive). In addition, the NADPH fluorescence slope in experiment [7] is -4.4e-05 (inactive). In addition, the slope in experiment [8] was 0.00736 (inactive). In experiment [9], the call was inactive.
As to `O=C(O)CN(c1ccccc1)C1SC(=O)NC1=O` (stereo not given), the cell count in experiment [1] is 606. In addition, the inhibition in experiment [1] was -0.1% (inactive); in experiment [3], -50.9% (inactive); in experiment [5] it was 16.1% (inactive); in [10], 31.8% (inactive); in experiment [11], 11.9% (inactive); in experiment [12], 13.7% (inactive). Moreover, in [2], the inhibition of aggregation is 5.9% (inactive). The nuclei count in experiment [2] came out at 107%; in experiment [3], 140%. Moreover, the figures for the z-score in experiment [4] (setting [13]), in experiment [4] (setting [14]) and in experiment [4] (setting [15]) were -0.0323, -0.911 and 0.397, respectively. Further, the fluorescence slope in [6] is -0.506 (inactive). Besides, the NADPH fluorescence slope in [7] is -3.4e-05 (inactive). Further, the slope in experiment [8] was 0.00506 (inactive). Also, the call in experiment [9] was inactive.
For `COc1ccc(C2=Nn3c(nnc3-c3ccccc3)SC2)cc1OC`, the cell count in [1] was 523. For the same compound, the inhibition was -5.5% (inactive) in [1]; -126% (inactive) in experiment [3]; -11.5% (inactive) in [5]; 2.7% (inactive) in [10]; 25% (inactive) in experiment [11]; 40.2% (inactive) in experiment [12]. Moreover, the inhibition of aggregation in experiment [2] is -6.6% (inactive). The nuclei count in experiment [2] is 92.4%; in experiment [3], 132%. Further, the z-score in experiment [4] (setting [13]) was -0.336; in experiment [4] (setting [14]) it was 0.955; in experiment [4] (setting [15]) it was 0.104. Besides, the fluorescence slope in experiment [6] was -0.413 (inactive). Besides, in [7], the NADPH fluorescence slope is -0.000132 (inactive). Further, the slope in [8] is 0.00597 (inactive). In addition, in experiment [9], the compound was called inactive.
Turning to `NCc1ccc(S(N)(=O)=O)cc1`, the cell count in [1] turned out to be 705. In addition, the inhibition in experiment [1] is -2.8% (inactive); in experiment [3] it was -71.2% (inactive); in experiment [5] it was 21.2% (inactive); in experiment [10], 1.96% (inactive); in experiment [11] it was 14% (inactive); in experiment [12] it was 32.7% (inactive). In addition, the inhibition of aggregation in experiment [2] is 26.6% (inactive). Further, the nuclei count in [2] came out at 107%; in experiment [3], 118%. Further, the z-score in experiment [4] (setting [13]) was 0.933; in experiment [4] (setting [14]) it was -0.356; in experiment [4] (setting [15]), -0.92. For the same compound, the fluorescence slope in [6] is -0.453 (inactive). For the same compound, the NADPH fluorescence slope in experiment [7] is -9.2e-05 (inactive). Also, the slope in experiment [8] is 0.00484 (inactive). Further, the compound was classed as inactive in experiment [9].
Regarding `CN(C)c1ccc(O)c2c1CC1CC3[C@@H](N(C)C)C(=O)C(C(N)=O)=C(O)[C@]3(O)C(=O)C1=C2O` (stereo not given in full), the cell count in [1] was 516. Besides, the inhibition is -12.2% (inactive) in [1]; -55.7% (inactive) in [3]; 1.48% (inactive) in experiment [5]; 82.6% (active) in [10]; 17.8% (inactive) in experiment [11]; 26.1% (inactive) in experiment [12]. For the same compound, the inhibition of aggregation in [2] is 71.3% (active). In addition, the nuclei count in [2] amounted to 103%; in experiment [3], 131%. The z-score was 0.362 in experiment [4] (setting [13]), 0.874 in [4] (setting [14]) and 0.268 in experiment [4] (setting [15]). For the same compound, in experiment [6], the fluorescence slope was -0.51 (inactive). Further, the NADPH fluorescence slope in [7] was -5e-06 (inactive). Further, the slope in experiment [8] was 0.00461 (inactive). Also, in experiment [9], the result was inactive.
`CN(C)c1nc(OCCOC(=O)Nc2ccc(Cl)cc2Cl)nc(N(C)C)n1`: the cell count in experiment [1] is 397. The inhibition in experiment [1] was -14.7% (inactive); in experiment [3], -100% (inactive); in [5] it was -5.26% (inactive); in [10] it was -0.1% (inactive); in experiment [11], 11.3% (inactive); in experiment [12], 0.088% (inactive). For the same compound, the inhibition of aggregation in experiment [2] is -0.2% (inactive). Moreover, the nuclei count was determined as 56.4% in [2] and 122% in [3]. Besides, the z-score in experiment [4] (setting [13]) is 0.138; in experiment [4] (setting [14]), 0.513; in [4] (setting [15]), -0.605. For the same compound, in experiment [6], the fluorescence slope was -0.48 (inactive). The NADPH fluorescence slope in experiment [7] was -8.2e-05 (inactive). In addition, the slope in experiment [8] was 0.00682 (inactive). Further, in [9], the compound was called inactive.
Consider `Cc1cc(C)n(-c2nnc(C)n2/N=C/c2ccccc2F)n1`, for which the cell count in [1] was found to be 592. The inhibition is -10% (inactive) in experiment [1]; -75.7% (inactive) in experiment [3]; 9.82% (inactive) in experiment [5]; 5.75% (inactive) in [10]; 13.6% (inactive) in experiment [11]; 22% (inactive) in experiment [12]. Besides, the inhibition of aggregation in experiment [2] is -14.2% (inactive). Also, the nuclei count in experiment [2] stood at 107%; in [3] it was 153%. The z-score was 0.554 in experiment [4] (setting [13]), 1.09 in [4] (setting [14]) and -0.737 in [4] (setting [15]). The fluorescence slope in experiment [6] is -0.53 (inactive). Also, in experiment [7], the NADPH fluorescence slope was -4.2e-05 (inactive). In addition, the slope in [8] is 0.00446 (inactive). Further, the compound was classed as inactive in [9].
As for `c1ccc(Cc2nnc3n2CCCCC3)cc1`, the cell count in [1] was 427. Moreover, the inhibition in experiment [1] was -7.4% (inactive); in experiment [3], -122% (inactive); in experiment [5], -0.608% (inactive); in experiment [10], 22.9% (inactive); in [11] it was 13.8% (inactive); in [12], 22.9% (inactive). Moreover, the inhibition of aggregation in experiment [2] was 0.9% (inactive). The nuclei count in experiment [2] amounted to 104%; in [3], 114%. The z-score was -1.13 in [4] (setting [13]), -0.00465 in [4] (setting [14]) and -0.441 in [4] (setting [15]). Also, the fluorescence slope in experiment [6] was -0.55 (inactive). Further, in [7], the NADPH fluorescence slope was -4.5e-05 (inactive). For the same compound, the slope in [8] was 0.0052 (inactive). In addition, in [9], the compound was classed as inactive.
With `O=C(O)c1cc2cc(F)ccc2[nH]1`, the cell count in experiment [1] stood at 552. For the same compound, the inhibition in experiment [1] is -0.9% (inactive); in [3], -14.2% (inactive); in experiment [5] it was -5.24% (inactive); in [10], -3.42% (inactive) and -23.2% (inactive); in experiment [11], 12.4% (inactive); in experiment [12], 46.1% (inactive). Moreover, the inhibition of aggregation in [2] is -5.1% (inactive). In addition, the nuclei count in experiment [2] came to 95.6%; in [3], 107%. For the same compound, the z-score in experiment [4] (setting [13]) was 2.14; in experiment [4] (setting [14]), -1.93; in experiment [4] (setting [15]), -0.0855. Also, the fluorescence slope in experiment [6] was -0.457 (inactive). For the same compound, the NADPH fluorescence slope in experiment [7] was -3.2e-05 (inactive). Further, the slope in experiment [8] was 0.00488 (inactive). Besides, in [9], the compound was classed as inactive.
